Reference: PubChem BioAssay (Tox21)
Inconclusive results are not listed. Where a call stands in place of a potency, no number is given. The source holds several records for some structures; these can differ, active in one and inactive in another. Active and inactive are the calls of the source. Calls follow the shape of the dose curve; as a rule, active = well fitted inhibition curve with a large enough effect in the repeat runs; inconclusive = weak or mixed curves; inactive = no such curve, though single readings can be large or run the other way.

What follows are molecules tested against Estrogen receptor (Homo sapiens) (UniProt P03372) (assay: qHTS assay to identify small molecule antagonists of the estrogen receptor alpha (ER-alpha) signaling pathway using the BG1 cell line in the presence of 0.1 nM 17-beta-estradiol (AID 1259244; also: nearly all actives have a fitted effect of over 50% in size)). Settings: VM7Luc4E2 (BG1) ERE-luciferase, antagonist mode, 0.1 nM E2, 22 h; series mostly up to 92.4 µM.
Estrogen receptor (Homo sapiens), sequence (P03372 whole entry, looked up): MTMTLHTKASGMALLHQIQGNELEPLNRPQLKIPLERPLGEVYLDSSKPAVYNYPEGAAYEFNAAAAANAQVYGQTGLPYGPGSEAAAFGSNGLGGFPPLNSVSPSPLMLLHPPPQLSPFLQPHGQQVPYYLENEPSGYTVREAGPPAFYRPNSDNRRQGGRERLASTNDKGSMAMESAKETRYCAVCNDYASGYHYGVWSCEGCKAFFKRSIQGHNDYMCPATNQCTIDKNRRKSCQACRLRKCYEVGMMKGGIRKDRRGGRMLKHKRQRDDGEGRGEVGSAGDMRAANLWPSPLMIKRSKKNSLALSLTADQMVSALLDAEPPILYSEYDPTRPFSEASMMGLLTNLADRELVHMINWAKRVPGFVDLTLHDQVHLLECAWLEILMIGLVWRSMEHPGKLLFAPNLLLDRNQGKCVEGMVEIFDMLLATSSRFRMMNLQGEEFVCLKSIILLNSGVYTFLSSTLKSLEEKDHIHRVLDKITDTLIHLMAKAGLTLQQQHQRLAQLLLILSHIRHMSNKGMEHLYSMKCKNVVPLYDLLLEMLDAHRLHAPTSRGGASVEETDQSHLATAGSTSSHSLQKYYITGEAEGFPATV
Text: National Center for Advancing Translational Sciences [NCATS]
NIH Chemical Genomics Center [NCGC]
U.S. Environmental Protection Agency [EPA]
National Institutes of Environmental Health Sciences [NIEHS]
National Toxicology Program [NTP]
U.S. Food and Drug Administration [FDA]
Estrogen receptor (ER), a member of the nuclear hormone receptor plays an important role in development, metabolic homeostasis and reproduction. Two subtypes of ER, ER-alpha and ER-beta, have similar expression patterns with some uniqueness in both types. Endocrine disrupting chemicals (EDCs) and their interactions with steroid hormone receptors like ER causes disruption of normal endocrine function. Therefore, it is important to understand the effect of environmental chemicals in ER signaling pathway. For identifying ER antagonists, VM7Luc4E2 cell line was used to screen against Tox21 compound libraries.
VM7Luc4E2 cell line (provided by Denison MS, University of California) endogenously express full-length ER-alpha and is stably transfected with a plasmid containing four estrogen responsive elements (ERE) upstream of a luciferase reporter gene. The current screening for identification of ER-alpha inhibitors against Tox21 compound libraries used lower concentration (0.1 nM) of 17beta-Estradiol as a stimulator.
Tox21 Assay Protocol Summary:
VM7Luc4E2 cells were cultured in phenol red free assay medium containing 10% charcoal stripped FBS for 5 days prior to the assay. The cells were dispensed at 4,000 cells/well in 4 uL of assay medium into white wall/solid-bottom 1536-well plates (Corning Life Sciences, Corning, NY) using a Multidrop Combi (ThermoFisher Scientific, Waltham, MA) dispenser. After the assay plates were incubated at 37C and 5% CO2 for 24 hr, 23 nL of compounds dissolved in DMSO, positive controls or DMSO only was transferred to the assay plates by a Pintool station (Kalypsys, San Diego, CA). The transfer of compounds was followed by the addition of 1 uL of 0.1 nM (final concentration) agonist (17beta-Estradiol)/assay medium using a Flying Reagent Dispenser (FRD, Aurora Discovery, San Diego, CA). The plates were incubated at 37C and 5% CO2 for 22 hr. For luciferase reporter gene assay, 4 uL of ONE-Glo reagent (Promega Corporation, Madison, WI) was added to each well using the FRD and after 30 min incubation at room temperature luminescence intensity was measured using ViewLux plate reader (PerkinElmer, Shelton, CT).
Potency is read from the fitted curve at half-maximal effect.

SMILES	Potency
Cl/C=C/Cl	inactive
CC(C)c1cccc(C(C)C)c1O	inactive
Cc1ccc(O)c(C)c1	inactive
CCOc1ccc(N)cc1	inactive
CCCCC(CC)C(=O)Cl (stereo not given)	inactive
C[C@H]1C(=O)O[C@@H]2CCN3CC=C(COC(=O)[C@](C)(O)[C@]1(C)O)[C@H]23	inactive
Oc1c(Br)cc(Br)cc1Br	inactive
N#Cc1ccccn1	inactive
CCSC(=O)N1CCCCCC1	inactive
Cc1cc(O)ccc1Cl	inactive
FC(F)(F)c1ccc(Cl)cc1	inactive
O=C(O)C1C(C(=O)O)C2(Cl)C(Cl)=C(Cl)C1(Cl)C2(Cl)Cl (stereo not given)	inactive
CNC(=O)Oc1cccc2ccccc12	inactive
O=C(O)Cc1ccccc1	inactive
Sc1ccccc1	inactive
C=CC(=O)OCCCCCC(C)C	inactive
O=[N+]([O-])c1cc([As](=O)(O)O)ccc1O	inactive
Cc1cccc(C)c1NC(=O)CN1CCCC1=O	inactive
CCNc1nc(Cl)nc(NC(C)C)n1	inactive
CC(C)CCCCCCOC(=O)c1ccccc1C(=O)OCCCCCCC(C)C	inactive

SMILES	Potency
CNC(=O)O/N=C(\SC)C(=O)N(C)C	inactive
O=C(O)C(Br)Br	inactive
O=C(O)COc1ccccc1	inactive
CCCOC(=O)c1ccccc1C(=O)OCCC	inactive
COc1nc(NC(C)C)nc(NC(C)C)n1	inactive
O=C/C=C/c1ccccc1	inactive
Cc1cccc(N)c1	inactive
C[C@]12CC[C@H](O)CC1=CC[C@@H]1[C@@H]2CC[C@]2(C)C(=O)CC[C@@H]12	inactive
OCc1ccco1	inactive
C=CCN=C=S	inactive
Nc1cccc(Cl)c1	inactive
N#CN=C(N)N	inactive
Cc1cc(Cl)ccc1OC(C)C(=O)O (stereo not given)	inactive
CC(C)(C)C(=O)CCl	inactive
C=C(C)C(=O)OCC(CC)CCCC (stereo not given)	22.1 µM (active) and inactive
COS(=O)(=O)OC	inactive
Cc1cccc(N)c1C	inactive
C=CC#N	inactive
OCC(O)CCl (stereo not given)	inactive
CNC(=O)O/N=C/C(C)(C)S(C)=O (stereo not given)	inactive
